Eight compounds from PubChem BioAssay (NCI) can be followed below.

This is part of a sample that, as a whole, favours compounds with a hit. Of some 83,000 tested, about 20% had one in any assay.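 The endpoint reported here, percent growth, reads 100 for growth as untreated, 0 for no net growth and -100 for all cells dead.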 Values without a mark were called inactive. Calls of active or inactive are those of the source. Rule for the calls: active = growth percent below 10; inactive = the rest.

Test systems include HCT-15 colon; HT29 colon; SNB-75 CNS; U251 CNS; PC-3 prostate; SK-MEL-5 melanoma; UACC-62 melanoma; LOX IMVI melanoma; SK-MEL-28 melanoma; SK-MEL-2 melanoma; EKVX NSCLC; SN12C renal; UO-31 renal; TK-10 renal; ACHN renal; CAKI-1 renal; A498 renal; CCRF-CEM leukemia; MOLT-4 leukemia; SNB-19 CNS.
Common to all, as to test: NCI-60 one-dose screen, 48 h (100 = growth as untreated, 0 = no growth, -100 = all killed)
Common to all, as to settings: 10 µM unless noted

As to `ClCCn1cnc2c(SCc3ccccc3)ncnc21`, the growth in the assay on HCT-15 colon was 33.5%; with HT29 colon it was 41.2%; in the assay with SNB-75 CNS, 73.9%; in the assay with U251 CNS, 39.8%; with PC-3 prostate it was 38.4%; in the assay on SK-MEL-5 melanoma it was 57.3%. The growth in the assay with UACC-62 melanoma was 46.1%; with LOX IMVI melanoma, 22.3%; with SK-MEL-28 melanoma it was 78.5%; in the assay on SK-MEL-2 melanoma it was 120%; in the assay with EKVX NSCLC it was 77.2%; with SN12C renal, 57.5%. The growth was 65.2% with UO-31 renal; 83.5% with TK-10 renal; 49.4% in the assay with ACHN renal; 3.9% (active) in the assay with CAKI-1 renal; 81.6% in the assay on A498 renal; 62.8% in the assay with CCRF-CEM leukemia. In addition, the growth in the assay on MOLT-4 leukemia was 45.8%.

As for `O=S(=O)(N=C1C(Cl)=C(Cl)C(=NS(=O)(=O)c2ccccc2)C(Cl)=C1Cl)c1ccccc1`, the growth was 7.28% (active) in the assay on HCT-15 colon; 14% in the assay with HT29 colon; 132% in the assay with SNB-75 CNS; 59.8% in the assay with U251 CNS; 121% in the assay on PC-3 prostate; 87% with SK-MEL-5 melanoma. For the same compound, the growth with UACC-62 melanoma was 67.1%; with LOX IMVI melanoma, 54.6%; with SK-MEL-28 melanoma, 89.5%; with SK-MEL-2 melanoma, 14%; in the assay with EKVX NSCLC, 107%; in the assay with SN12C renal it was 87.6%. The growth in the assay on UO-31 renal was 89.5%; with TK-10 renal, 95.3%; in the assay with ACHN renal, -22.5% (active); with CAKI-1 renal, 5% (active); in the assay on A498 renal, 96.8%; with CCRF-CEM leukemia, 73.6%. Moreover, in the assay on MOLT-4 leukemia, the growth is 55%.

Regarding `COc1cc(-c2ccc[nH]2)[nH]c1/C=C1\N=C(C)C(CC(=O)OCC(C)(C)C)=C1C`, the growth was -78% (active) in the assay with HCT-15 colon; -59.9% (active) with HT29 colon; -23.8% (active) with SNB-75 CNS; -95.6% (active) in the assay on U251 CNS; -88.3% (active) in the assay with PC-3 prostate; -95.7% (active) with SK-MEL-5 melanoma. Further, the growth with UACC-62 melanoma was -82.6% (active); in the assay with LOX IMVI melanoma, -88.3% (active); in the assay on SK-MEL-28 melanoma, -78.2% (active); in the assay on SK-MEL-2 melanoma it was -60.4% (active); in the assay with EKVX NSCLC, -69.3% (active); with SN12C renal it was -75% (active). The growth in the assay with UO-31 renal was -86.5% (active); in the assay with TK-10 renal it was -89.9% (active); in the assay on ACHN renal it was -83.2% (active); in the assay on CAKI-1 renal, -78.8% (active); in the assay on A498 renal it was -89.9% (active); in the assay with CCRF-CEM leukemia, -16.5% (active). Also, the growth with MOLT-4 leukemia was -37% (active).

Consider `Cc1c2ccccc2nc2cc3c(cc12)[C@H]1CC[C@]2(C)C(=O)CC[C@H]2[C@@H]1CC3`, for which the growth in the assay on HCT-15 colon was 90.3%; in the assay with HT29 colon it was 99.9%; in the assay on SNB-75 CNS, 66.4%; in the assay with U251 CNS it was 92%; with PC-3 prostate, 80.6%; in the assay with SK-MEL-5 melanoma, 88.8%. In addition, the growth with UACC-62 melanoma was 88.1%; in the assay on LOX IMVI melanoma, 97.8%; in the assay on SK-MEL-28 melanoma, 111%; in the assay with SK-MEL-2 melanoma, 103%; with EKVX NSCLC, 91.5%; in the assay on SN12C renal, 95.4%. Besides, the growth is 74% in the assay on UO-31 renal; 111% with TK-10 renal; 95% in the assay on ACHN renal; 73.7% in the assay with CAKI-1 renal; 104% in the assay on A498 renal; 97.4% in the assay on CCRF-CEM leukemia. In addition, the growth with MOLT-4 leukemia was 80.8%.

For `Fc1cc2[nH]ncc2c2c3c(c(-c4cn[nH]c4C(F)(F)F)nc12)CCCC3`, the growth in the assay with HCT-15 colon was 4.79% (active); in the assay with HT29 colon, 6.14% (active); with SNB-75 CNS, -26.5% (active); in the assay with SNB-19 CNS it was 8.83% (active); in the assay on U251 CNS, -0.282% (active); in the assay on PC-3 prostate, 34.6%. For the same compound, the growth in the assay on SK-MEL-5 melanoma was -66.3% (active); in the assay with LOX IMVI melanoma, -50.6% (active); in the assay on SK-MEL-28 melanoma it was 0.426% (active); in the assay with SK-MEL-2 melanoma, -22.1% (active); with EKVX NSCLC, 8.29% (active); in the assay with SN12C renal it was 4.98% (active). In addition, the growth was -7.31% (active) with UO-31 renal; -8.31% (active) in the assay on TK-10 renal; 0.165% (active) with ACHN renal; -7.15% (active) in the assay with CAKI-1 renal; 1.34% (active) in the assay on CCRF-CEM leukemia; 10.9% with MOLT-4 leukemia.

Turning to `N#CC1=C(N)Oc2c(sc3c(F)cccc23)C1c1ccc([N+](=O)[O-])cc1` (stereo unspecified), the growth was -54.5% (active) with HCT-15 colon; -13.6% (active) in the assay with HT29 colon; -27.9% (active) in the assay on SNB-19 CNS; -64.5% (active) in the assay with U251 CNS; -10.4% (active) in the assay with PC-3 prostate; -95.9% (active) with SK-MEL-5 melanoma. Further, the growth in the assay on UACC-62 melanoma is -75.6% (active); in the assay on LOX IMVI melanoma, -83.1% (active); with SK-MEL-28 melanoma, -44.1% (active); with SK-MEL-2 melanoma, -42.2% (active); in the assay with EKVX NSCLC, -2.24% (active); in the assay on SN12C renal it was -79% (active). For the same compound, the growth is -26.4% (active) with UO-31 renal; -7.94% (active) in the assay on TK-10 renal; -2.28% (active) in the assay with ACHN renal; 0.858% (active) in the assay with CAKI-1 renal; -36.3% (active) with A498 renal; 3.46% (active) with CCRF-CEM leukemia. Besides, the growth with MOLT-4 leukemia is -1.93% (active).

For `O=[N+]([O-])c1ccccc1Sc1ccccc1[N+](=O)[O-]`, the growth in the assay on HCT-15 colon is 99.1%; in the assay with HT29 colon it was 92%; with SNB-19 CNS, 106%; in the assay on U251 CNS it was 90.6%; in the assay with PC-3 prostate, 87.5%; with SK-MEL-5 melanoma it was 97.3%. Further, the growth in the assay with UACC-62 melanoma is 100%; with LOX IMVI melanoma, 91.8%; in the assay on SK-MEL-28 melanoma, 109%; in the assay on SK-MEL-2 melanoma, 97.2%; in the assay on EKVX NSCLC it was 91.2%; in the assay on SN12C renal, 99.3%. For the same compound, the growth with UO-31 renal was 75.5%; in the assay with TK-10 renal it was 85.2%; in the assay with ACHN renal, 102%; in the assay with CAKI-1 renal, -54.5% (active); in the assay with A498 renal it was 81.2%; in the assay on CCRF-CEM leukemia it was 107%. The growth with MOLT-4 leukemia was 94.8%.

On to `Cc1ccc2c(c1)sc1nc(-c3c[nH]c4ccccc34)c(Nc3ccccc3)n12`, for which the growth with HCT-15 colon was 105%; in the assay on HT29 colon it was 104%; in the assay with SNB-19 CNS, 94.9%; in the assay with U251 CNS it was 106%; in the assay on PC-3 prostate, 90.4%; in the assay with SK-MEL-5 melanoma it was 113%. In addition, the growth in the assay on UACC-62 melanoma was 89.4%; in the assay with LOX IMVI melanoma it was 96.3%; with SK-MEL-28 melanoma, 110%; in the assay on SK-MEL-2 melanoma, 109%; with EKVX NSCLC, 101%; with SN12C renal, 102%. Moreover, the growth in the assay on UO-31 renal was 77.3%; in the assay on TK-10 renal, 114%; with ACHN renal, 100%; with CAKI-1 renal, 79.8%; in the assay on A498 renal, 109%; with CCRF-CEM leukemia it was 107%. The growth with MOLT-4 leukemia was 98.7%.
